# According to PubChem BioAssay (NCATS):
# Records with an inconclusive call do not appear. A number with no mark means an inactive call. Activity calls are given as the source filed them. Calls follow the shape of the dose curve; as a rule, active = well fitted cell-killing curve with a large enough effect; inconclusive = small, poorly fitted or top-dose-only effect, or effect the other way; inactive = no such curve, though single readings can be large or run the other way. Numbered stars: 1 amine (or outer) side, 2 acyl side, 3 side chain; on linkers, the order of the positions; unused ones are H or OH. Bridge positions count the residues as written; N and C are the ends. Square brackets hold non-standard residues; d marks the D form. Peptide text beside a SMILES is read from it. I, II: the chains in the order shown. Actinocin(9to1) = Cc1c2oc3c(C)ccc(C(=O)[*:1])c3nc-2c(C(=O)[*:2])c(N)c1=O; NMeV = CN[CH](C(=O)O)C(C)C; Sar = CNCC(=O)O
# Assay: Quantitative highthroughput screen to assess conditional lethalithy of SEM cells grown in RPMI1640 with unreated serum (RPMI+s) (AID 1963883); also: nearly all actives have a fitted effect of over 35% in size
# Conditions: SEM B-ALL cells, CellTiter-Glo viability, 48 h; series mostly up to 45.8 µM; viability: at the top concentration
# Source text: Assay Provider: Jason Cantor Ph.D.
# Department of Biochemistry
# University of Wisconsin-Madison, Madison, WI, USA
# Chemical screening studies have identified drug sensitivities across hundreds of cancer cell lines but most putative therapeutics fail to translate. Discovery and development of drug candidates in models that more accurately reflect nutrient levels in human blood is a major challenge. Here we performed high-throughput screens in conventional versus Human Plasma-Like Medium (HPLM) to identify compounds that were "missed" when screening using the artificial culture condition. Sets of conditional anticancer compounds spanned phases of clinical development and included non-oncology drugs were assessed. […] We also traced conditional phenotypes for several chemotherapeutics to availability of HPLM-specific metabolites and confirmed others for compounds whose reported targets are encoded by nonessential genes. Our findings establish generalizable strategies for exploiting conditional lethality in HPLM to reveal therapeutic candidates and mechanisms of action in cancer cells.
# Described herein are the results of each viability screens against three cell lines: NOMO1 (an acute myeloid leukemia cell line); P12-Ichikawa (a T-cell acute lymphoblastic leukemia); and SEM (a B-cell ALL). Each assay was screened using 3 different cell culture media: homemade human plasma-Like medium with 10% dialyzed fetal bovine serum (HPLM+ds); RPMI1640 with 10% untreated FBS and 5mM glucose (RPMI+s); and RPMI1640 with 10% dialyzed fetal bovine serum and 5 mM glucose (RPMI+ds).
# PROTOCOL TABLE (as described by Inglese J, Shamu CE and Guy RK. 2007)
# SEQUENCE No. (e.g., 1, 2, 3, etc.); […] (e.g., Cells, Incubation, Reagent, etc.); VALUE and DESCRIPTION.
# 1; Cells; 5 uL; white, solid bottom 1536-well Greiner assay plate.
# 2; Compounds; 23 nL; Kalypsis pin tool (Wako USA) equipped with a 1536-well pin head to transfer to the assay plates.
# 3; Incubation; 48 hours; 37C incubation.
# 4; Reagent; 3 uL; CellTiter Glo (Promega).
# 5; Incubation; 5 min, room temperature
# 6; Detection; Luminescence, Viewlux PerkinElmer.
# NOTES (numbers refer to Sequence numbers above)
# 1. Briefly, 5 ul of cell reagent was dispensed using a Multidrop Combi Dispenser. The NOMO1 and SEM cells were plated at 500 cells/well and the P12-Ichikawa line at 1000 cells/well.
# 2. After seeding the cells, 23 nL of MIPE 4.1 library compounds (in DMSO) were added to each plate using a Kalypsys 1536 Pintool dispenser. Bortezomib at final concentration of […] and DMSO were added to each plate as positive and negative controls respectively. For each screen, MIPE 4.1 compounds were added over an eleven-point concentration range […] in 3-fold dilutions.
# 3. Each plate was covered with a stainless steel gasketed lid to prevent evaporation and incubated for 48 hour at 37C, 95% relative humidity, and 5% CO2.
# 4-5. Three microliter CellTilter-GloTM luminescent substrate mix (Promega) reagent was added to the assay plate and incubated at room temperature for 5 min.
# 6. The luminescence signal was measured using a ViewLux (PerkinElmer) multiplate reader with a 2 second exposure time per plate. Data for each compound were normalized as percent viability such that measurements for DMSO and the empty well controls in each plate were defined as 100% and 0%, respectively.
# Potency is read from the fitted curve at half-maximal effect.
Compound,viability [%],Potency
CC1(C)O[C@H]2CC(=O)OC[C@]23[C@H]2CC[C@@]4(C)[C@H](c5ccoc5)OC(=O)[C@H]5O[C@]54[C@]2(C)C(=O)C[C@@H]13,90.7,
CC(=O)SCC(Cc1ccccc1)C(=O)NCC(=O)OCc1ccccc1 (stereo not given),87.7,
Nc1ccc(C(=O)c2cc3c(ccc4ccccc43)[nH]2)cc1,,3.72 µM (active)
Oc1ccc(C2CNCCc3c2cc(O)c(O)c3Cl)cc1 (stereo not given),104,
CC1(C)CCC(C)(C)c2cc(NC(=O)c3ccc(C(=O)O)cc3)ccc21,89.2,
CC(C)(C)NC(=O)[C@H]1CC[C@H]2[C@@H]3CC[C@H]4NC(=O)C=C[C@]4(C)[C@H]3CC[C@]12C,92.2,
CCC(C)(C)c1ccc(CC(C)CN2C[C@@H](C)O[C@@H](C)C2)cc1 (stereo not given in full),87.7,
Oc1cc(O)cc(C=Cc2ccc(O)c(O)c2)c1,,18.7 µM (active)
O=c1ccn([C@@H]2O[C@H](CO)[C@H](O)[C@H]2O)c(=O)[nH]1,87.6,
CCOC(=O)C(C)(C)Oc1ccc(Cl)cc1,93,
CNc1nc(-c2ccc3c(N)n[nH]c3c2)cc(N2C[C@@H](C(=O)NC3CCCCC3)CC[C@@H]2C)n1,,16.6 µM (active)
C[C@H](NC(=O)Cc1cc(F)cc(F)c1)C(=O)N[C@H](C(=O)OC(C)(C)C)c1ccccc1,82,
C[N+](C)(C)CC(=O)O,109,
Cn1cc(CNCC2CCN(c3ncc(C(=O)NO)cn3)CC2)c2ccccc21,,0.148 µM (active)
CN(C)Cc1ccc(-c2nc3cccc4c3n2CCNC4=O)cc1,98.4,
Cn1c(=O)c(F)c(Nc2ccc(I)cc2F)c2c(=O)n(C[C@@H](O)CO)cnc21,,6.62 µM (active)
C=C1[C@H](n2cnc3c(=O)[nH]c(N)nc32)C[C@H](O)[C@H]1CO,,0.526 µM (active)
CC(=O)O[C@@]12CO[C@H]1C[C@H](O)[C@@]1(C)C(=O)[C@H](O)C3=C(C)[C@@H](OC(=O)C(O)[C@@H](NC(=O)OC(C)(C)C)c4ccccc4)C[C@@](O)([C@@H](OC(=O)c4ccccc4)[C@@H]21)C3(C)C (stereo not given in full),4.59,
CCCCc1ccc(NS(=O)(=O)c2ccc(C)c(C(=O)N3CCN(c4cccc(C)c4C)CC3)c2)cc1,87.9,
"Cc1c2oc3c(C)ccc(C(=O)NC4C(=O)NC(C(C)C)C(=O)N5CCCC5C(=O)N(C)CC(=O)N(C)C(C(C)C)C(=O)OC4C)c3nc-2c(C(=O)NC2C(=O)NC(C(C)C)C(=O)N3CCCC3C(=O)N(C)CC(=O)N(C)C(C(C)C)C(=O)OC2C)c(N)c1=O (stereo not given) (I: TVP[Sar][NMeV] / II: TVP[Sar][NMeV]; ester I:1-I:C, II:1-II:C; linker I:N-II:N via Actinocin(9to1); configuration not given here)",1.08,

Compound,viability [%],Potency
CN(C)c1cccc(-c2c3c(=O)n(-c4ccccc4Cl)[nH]c3cc(=O)n2C)c1,,1.05 µM (active)
NCCCCNCCCN,,13.2 µM (active)
Cc1cn2cc(C(=O)N(C)CCO)cc(N[C@@H]3CCOc4cccc(C)c43)c2n1,97.9,
CC1(C)[C@H](C(=O)O)N2C(=O)C[C@H]2S1(=O)=O,99.4,
O=C(O)C1(Cc2cccc(Nc3nccs3)n2)CCC(Oc2cccc(Cl)c2F)CC1 (stereo not given),,3.32 µM (active)
CCOC(=O)N1c2ccc(C(F)(F)F)cc2[C@@H](N(Cc2cc(C(F)(F)F)cc(C(F)(F)F)c2)C(=O)OC)C[C@H]1CC,95.9,
CCn1c(-c2nonc2N)nc2c(C#CC(C)(C)O)ncc(OC[C@H]3CCCNC3)c21,,23.5 µM (active)
Cc1ccccc1C(C(=O)NC1CCCCC1)N(C(=O)CNc1ccc(C#N)cc1)c1cccc(F)c1 (stereo not given),113,
COc1ccc(F)c(F)c1C(=O)c1cnc(NC2CCN(S(C)(=O)=O)CC2)nc1N,,4.18 µM (active)
N#CC(c1ccc(Cl)cc1)c1c(Cl)cc(-n2ncc(=O)[nH]c2=O)cc1Cl (stereo not given),78.1,
COc1nc(N)nc2c1ncn2[C@@H]1O[C@H](CO)[C@@H](O)[C@@H]1O,95.9,
CCNC(=O)CCCC=CC[C@@H]1[C@H](C=CC(O)CCc2ccccc2)[C@@H](O)C[C@@H]1O (stereo not given in full),105,
O=C(O)c1ccc2cc(-c3ccc(O)c(C45CC6CC(CC(C6)C4)C5)c3)ccc2c1,,0.372 µM (active)
CN1CC(=O)NC1=NC(=O)Nc1cccc(Cl)c1,81.3,
CC1(C)CCC(c2ccc(Cl)cc2)=C(CN2CCN(c3ccc(C(=O)NS(=O)(=O)c4ccc(N[C@H](CCN5CCOCC5)CSc5ccccc5)c(S(=O)(=O)C(F)(F)F)c4)cc3)CC2)C1,,0.0526 µM (active)
CC(C)Nc1cc(C(F)(F)F)cc2nc(NC(=O)c3cccnc3)nn12,,1.18 µM (active)
Cn1c(N2CCCCS2(=O)=O)nc(C(=O)NCc2ccc(F)cc2)c(O)c1=O,113,
Cc1cncc2cccc(S(=O)(=O)N3CCCN(C(=O)CN)C[C@@H]3C)c12,,5.26 µM (active)
Cn1cnc2c1c(=O)[nH]c(=O)n2C,,18.7 µM (active)
CS(=O)(=O)c1cccc(CNc2nc(Nc3ccc4c(c3)CCC(=O)N4)ncc2C(F)(F)F)c1,,5.26 µM (active)
